This is a sample that favours compounds with a hit; in the whole collection about 8.3% have one here.
Giardia killer – kills Giardia lamblia; Giardia lamblia trophozoite viability; activity change, % at 7.66 µM, hits read low; actives 0.15% (n = 340,000); in the data active means activity change below about -80%; inconclusive means between about -30% and that limit;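 further: parasites exposed to compound for two days anaerobically before the ATP read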
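Killing of trophozoites was scored by loss of ATP luminescence after a 48 hrs anaerobic exposure to compounds at 37 deg C, using 100 cells per well.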
BCR signal inh – chronic active BCR signaling inhibition; ABC-DLBCL IkBa-CBG/CBR reporter, luminescence ratio, 4 h; Potency, µM (top dose mostly 46.1 µM), actives largely listed as inhibitors; actives 0.05% (n = 340,000); AID 493014; active means well fitted inhibition curve with a large enough effect in the signal ratio, with a control signal flat, not every such curve was filed as active; inconclusive means small, poorly fitted or top-dose-only effect, or effect the other way, or a change in a side signal; the % refers to the signal ratio
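Compounds up to 46 uM were incubated four hours with TMD8 cells whose green CBG68 luciferase is fused to IkappaBalpha; red CBR luminescence normalised the signal, and concentration-effect curves were fitted to fusion, red and ratio data.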
RORgamma inh – ROR gamma (mouse) transcription inhibition. Potency, µM (series often up to 53.6 µM), actives largely listed as inhibitors. Drosophila S2 Gal4-RORgamma UAS-luciferase reporter, 20 h. P51450. actives 5.4% (n = 310,000); further: nearly all actives have a fitted effect of over 60% in size
Target sequence (P51450 whole entry, looked up, the tested form may be a part): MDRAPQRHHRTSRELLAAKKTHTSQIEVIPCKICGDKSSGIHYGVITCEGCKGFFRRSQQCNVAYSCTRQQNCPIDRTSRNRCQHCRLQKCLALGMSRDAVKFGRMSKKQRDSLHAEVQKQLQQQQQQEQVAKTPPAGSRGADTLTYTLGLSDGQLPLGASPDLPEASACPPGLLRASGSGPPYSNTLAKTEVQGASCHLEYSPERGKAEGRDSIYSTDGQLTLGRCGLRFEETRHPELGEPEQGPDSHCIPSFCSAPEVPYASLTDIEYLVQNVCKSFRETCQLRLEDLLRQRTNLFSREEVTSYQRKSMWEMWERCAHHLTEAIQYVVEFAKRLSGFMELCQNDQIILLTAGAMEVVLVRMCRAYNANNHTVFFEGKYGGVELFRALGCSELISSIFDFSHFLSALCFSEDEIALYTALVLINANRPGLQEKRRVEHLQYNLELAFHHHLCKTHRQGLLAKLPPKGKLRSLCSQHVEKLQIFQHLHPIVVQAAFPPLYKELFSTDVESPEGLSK
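Stable Schneider cell line, Gal4 DNA-binding domain fused to ROR gamma, UAS-luciferase. Cmpd 1 hr RT → CuSO4 700 uM final → 20 hr RT → luciferase reagent 10 min → luminescence.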
VP16 counter – counter-screen for ROR gamma inhibitors: Gal4-VP16 reporter; Potency, µM (doses to about 53.6 µM), usual class: inhibitors; Drosophila S2 Gal4-VP16 UAS-luciferase, luminescence, 20 h; actives 3.5% (n = 310,000); AID 2546;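 further: Gal4-VP16 expression switched on by copper sulfate through the metallothionein promoter; nearly all actives have a fitted effect of over 50% in size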
MCF10A rereplic – induces DNA re-replication in MCF 10a normal breast cells | actives 2.9% (n = 350,000) | AID 624296 | MCF 10A DNA re-replication, Hoechst nuclear intensity, 48 h | Potency, µM (top dose mostly 46.1 µM), actives largely listed as activators; further: nearly all actives have a fitted effect of over 50% in size
SW480 rerep – DNA re-replication induction in SW480 cells; SW480 DNA re-replication, Hoechst DNA content imaging, 48 h; Potency, µM (top dose mostly 46.1 µM), usual class: activators; actives 1.8% (n = 340,000); further: nearly all actives have a fitted effect of over 55% in size
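Hoechst fluorescence of nuclei (405 nm excitation, 500-530 nm emission) measured by plate-scanning imager after 48 hr compound exposure at 37 C; re-replication scored as increased number of nuclei with elevated intensity.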
Of the large screens only hits and unclear results are named; the others gave an inactive call. Unless noted, the call rests on the fitted dose curve; in most records, active means well fitted curve in the direction sought with a large enough effect; inconclusive means small, poorly fitted or top-dose-only effect, or another doubt; inactive means no such curve, though single readings can be large; an effect the other way counts as inactive or inconclusive.

C[C@@]1(C(=O)O)NCCc2cc(O)c(O)cc21	none (no result: Giardia killer, BCR signal inh, MCF10A rereplic, SW480 rerep)
NS(=O)(=O)c1ccc(CCNC(=O)C(=O)NCC2OCCN2S(=O)(=O)c2ccc(Cl)cc2)cc1 (centres undefined)	VP16 counter 15.8µM
Cc1ccccc1-n1c(-c2ccoc2C)n[nH]c1=S	RORgamma inh 10µM, VP16 counter inconclusive
Cc1cc(C)c2c(NC(=S)NC(=O)c3ccccc3)n[nH]c2n1	RORgamma inh 5.6µM, VP16 counter inconclusive, MCF10A rereplic inconclusive
Cc1ccccc1Cn1ccc(NC(=O)c2cc3nc(-c4ccco4)cc(C(F)(F)F)n3n2)n1	MCF10A rereplic 8.2µM, SW480 rerep inconclusive
O=C(Cc1ccc(S(=O)(=O)N2CCOCC2)s1)N1CCN(S(=O)(=O)c2ccc(Cl)cc2)CC1	MCF10A rereplic inconclusive (no result: RORgamma inh, VP16 counter)
Cc1cccc(N2CC(C)Cn3c2nc2c3c(=O)[nH]c(=O)n2C)c1 (centres undefined)	none
Cc1ccc(CC(=O)NCc2ccc(F)cc2)cc1	BCR signal inh inconclusive, MCF10A rereplic inconclusive, SW480 rerep 18.4µM
Cc1ccc(-n2c(-c3cccc(C)c3)n[nH]c2=S)cc1	BCR signal inh inconclusive, RORgamma inh 3.16µM, VP16 counter 7.08µM, MCF10A rereplic 20.6µM, SW480 rerep inconclusive
O=C(Nc1ccccc1)c1nc[nH]c1C(=O)N1CCN(c2ccccc2)CC1	none (no result: RORgamma inh, VP16 counter)
O=C(O)CCCCCCCCCC(=O)c1cccs1	Giardia killer inconclusive, BCR signal inh inconclusive, RORgamma inh 10µM, VP16 counter 3.5µM
O=C(NCCO)C(=O)c1c(-c2ccccc2)cc2ccccn12	none
Cc1ccc(C(=O)NC(=S)NCC2CCCO2)cc1 (centres undefined)	RORgamma inh 16µM
Nc1nnnn1/N=C/C=C/c1ccccc1	none
CCOC(=O)C(CCc1ccccc1)NC1CCc2ccccc2N(CC(=O)O)C1=O (centres undefined)	MCF10A rereplic 30µM, SW480 rerep 27µM (no result: Giardia killer, BCR signal inh)
CC(=O)Nc1c(N)[nH]c(=O)n(C)c1=O	none (no result: Giardia killer, BCR signal inh, MCF10A rereplic, SW480 rerep)
CCCCCC(=O)NC(=S)Nc1ccc(N2CCOCC2)cc1	BCR signal inh inconclusive, RORgamma inh 1.3µM, VP16 counter 2.2µM
CCN(CC(=O)Nc1ccc(NC(C)=O)cc1)C(=O)C1CCN(C(=O)c2ccccc2C)CC1	SW480 rerep 3.66µM (no result: BCR signal inh, RORgamma inh, VP16 counter)
BrC(=C\c1ccccc1)/C=N/Nc1nc2ccccc2[nH]1	BCR signal inh inconclusive, RORgamma inh 3.2µM, VP16 counter 5µM, MCF10A rereplic 8.2µM, SW480 rerep inconclusive
CCn1cc(Cl)c(C(=O)N2N=C3/C(=C/c4cccs4)CCCC3C2c2cccs2)n1 (centres undefined)	BCR signal inh inconclusive, RORgamma inh inconclusive, SW480 rerep 18.4µM
COc1ccc(C(=O)NC(c2ccccc2Cl)c2cc(Cl)c3cccnc3c2O)cc1 (centres undefined)	BCR signal inh inconclusive (no result: RORgamma inh, VP16 counter, MCF10A rereplic, SW480 rerep)
CCCn1c(=O)c2c(C(=O)OCC)cc(-c3ccco3)nc2n(CCC)c1=O	MCF10A rereplic 11.6µM
CCOC(=O)CC1CCCCN1C(=O)CCCn1nnnc1CN1CCC(C)CC1 (centres undefined)	MCF10A rereplic inconclusive
O=C1NC[C@H](Cc2ccc(O)cc2)N(CC2CCCCC2)C1=O	none
CCC(=O)Nc1c(-c2ccc3ccccc3c2)nc2ccccn12	none
O=C(NC(=S)N1CCCCC1)C12CC3CC(CC(C3)C1)C2	RORgamma inh 7.1µM, VP16 counter 13µM
c1ccc(N/N=C(\Cc2ncc[nH]2)c2ccccc2)cc1	RORgamma inh inconclusive
O=[N+]([O-])c1cccc(-c2n[nH]c(=S)n2-c2ccc(Br)cc2)c1	RORgamma inh 10µM
CC(=O)Nc1cccc(NC(=O)CSc2ncc(-c3ccc(Cl)cc3)n2Cc2ccco2)c1	BCR signal inh inconclusive, RORgamma inh inconclusive, VP16 counter inconclusive, MCF10A rereplic 16µM
COc1cccc(NC(=S)N2CCc3cc(OC)c(OC)cc3C2)c1	none

Source: PubChem BioAssay (National Center for Advancing Translational Sciences (NCATS))
